Sampled rows, rich in hits. Any-hit rate of the full collection: about 6.7%.
KB-3-1 cytotox: qHTS assay for MDR1-selective chemotherapeutics: Primary screen using the parental adenocarcinoma cell KB-3-1; KB-3-1 viability, CellTiter-Glo ATP luminescence, 72 h; Potency, µM (titrated, usually from 46.1 µM), most hits filed as cytotoxic; 1.4% of 400,000 active; AID 1347075, 2019; further: nearly all actives have a fitted effect of over 60% in size
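Cells are dispensed, compounds pinned in, plates held at 37 °C for 72 h, then CellTiter-Glo is added and luminescence read after 10 minutes. Cell line: parental KB-3-1 in phenol-red-free DMEM, 10% FBS.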
KB-V1 MDR tox: qHTS assay for MDR1-selective chemotherapeutics: Primary screen using the drug-selected MDR subline cells KB-V1. 3.4% of 400,000 active. Potency, µM (doses to about 46.1 µM), hits mostly cytotoxic. AID 1347076, 2019. KB-V1 MDR cells viability, CellTiter-Glo, 72 h; further: nearly all actives have a fitted effect of over 60% in size
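Luminescent ATP read-out (CellTiter-Glo, 10 min) measures survival of drug-selected KB-V1 MDR cells after 72 h, 37 degrees C compound exposure. Medium: phenol-red-free DMEM, 10% FBS. Values from fitted concentration-response curves.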
SW480 rerep: A quantitative high throughput screen for small molecules that induce DNA re-replication in SW480 colon adenocarcinoma cells | SW480 DNA re-replication, Hoechst DNA content imaging, 48 h | Potency, µM (top dose mostly 46.1 µM), actives largely listed as activators | 1.8% of 340,000 active | AID 624297, 2012; further: nearly all actives have a fitted effect of over 55% in size
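Cells (250 per well) received 23 nL compound or DMSO by pin tool and were kept 48 hr at 37 C, 5% CO2. Nuclei were then stained with Hoechst for 40 min and scanned for DNA content.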
MCF10A rerep: A quantitative high throughput screen for small molecules that induce DNA re-replication in MCF 10a normal breast cells | AID 624296, 2012 | MCF 10A DNA re-replication, Hoechst nuclear intensity, 48 h | Potency, µM (highest dose often 46.1 µM), actives largely listed as activators | 2.9% of 350,000 active; further: nearly all actives have a fitted effect of over 50% in size
PINK1 expr mod: A Quantitative High throughput Screen to Identify Chemical Modulators of PINK1 Expression | PINK1 immunofluorescence, high-content cytometry, 24 h | Potency, µM (doses to about 76.6 µM), actives largely listed as activators | 0.2% of 410,000 active; active means well fitted activation curve with a large enough effect; inconclusive means small, poorly fitted or top-dose-only effect; cell line not stated here; further: nearly all actives have a fitted effect of over 65% in size
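Cells are seeded, rested 12 hours, then given compound at five concentrations or DMSO for 24 hours. After fixation, blocking and antibody staining, PINK1 amount and mitochondrial localization are scored; CCCP serves as control.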
Each line names hits and unclear results; the compound was inactive in the other large screens; ! = a repeat was not active. Unless noted, the call rests on the fitted dose curve; in most records, active means well fitted curve in the direction sought with a large enough effect; inconclusive means small, poorly fitted or top-dose-only effect, or another doubt; inactive means no such curve, though single readings can be large; an effect the other way counts as inactive or inconclusive.

COc1ccc(N2C(=O)CC(Sc3nnnn3-c3ccc(F)cc3)C2=O)cc1 (stereo not drawn)	SW480 rerep 10.3µM, MCF10A rerep inconclusive
CCOC(=O)[C@]12CCCC=C1N(Cc1cccc3ccccc13)C(=O)[C@H](CC(=O)NCCCN1CCCC1=O)C2	KB-V1 MDR tox inconclusive (no result: SW480 rerep, MCF10A rerep)
c1ccc2c(c1)ncn2CCCOc1ccc2c(c1)CCC2	KB-3-1 cytotox inconclusive, KB-V1 MDR tox 12µM, MCF10A rerep inconclusive
CC(C)(C)c1ccc(S(=O)(=O)/N=C2\C=C(NS(=O)(=O)c3ccccc3)C(=O)c3ccccc32)cc1	SW480 rerep inconclusive
Cc1ccc2[nH]c3c(N4CCc5ccccc5C4)ncnc3c2c1	KB-3-1 cytotox inconclusive, KB-V1 MDR tox inconclusive, MCF10A rerep inconclusive, PINK1 expr mod inconclusive
CCc1ccc(NC2=CC(=O)C(=O)c3ccccc32)cc1	KB-3-1 cytotox 18.4µM, KB-V1 MDR tox 16.4µM, SW480 rerep 7.31µM, MCF10A rerep 9.2µM
O=C1c2ccc3c4c(ccc(c24)C(=O)N1CCCCO)C(=O)N(CCCCO)C3=O	KB-3-1 cytotox 3.7µM, KB-V1 MDR tox inconclusive, SW480 rerep inconclusive, MCF10A rerep inconclusive
COc1ccc(C(=O)NCc2cc(C)nc3ccccc23)cc1	KB-3-1 cytotox 18µM, SW480 rerep inconclusive, MCF10A rerep inconclusive
CCOC(=O)c1sc(=S)n(-c2ccc(OC)cc2)c1C	MCF10A rerep inconclusive
CCN(CC)CCn1c(=N)n(CCOc2ccccc2)c2ccccc21	KB-3-1 cytotox inconclusive, SW480 rerep 11µM
Fc1ccc(-c2nc3c(Cl)cc(C(F)(F)F)cn3c2Cc2cccc(Cl)c2)cc1	KB-3-1 cytotox 23.1µM (no result: SW480 rerep, MCF10A rerep)
CC1CCCN(Cc2c(O)ccc3c(=O)c(-c4nc5ccccc5s4)c(N)oc23)C1 (stereo not drawn)	KB-3-1 cytotox inconclusive, KB-V1 MDR tox inconclusive, SW480 rerep inconclusive, MCF10A rerep 21µM
COc1cc(CSc2ncc(CO)n2Cc2ccc(C)cc2)cc(OC)c1	none (no result: SW480 rerep, MCF10A rerep)
COc1ccc(CCNC(=O)c2cnn(-c3nccc(-c4cccs4)n3)c2C)cc1OC	none (no result: KB-3-1 cytotox, KB-V1 MDR tox, SW480 rerep, MCF10A rerep)
Cc1ccc(S(=O)(=O)N(C)CC(=O)N(C)CCOc2ccccc2)cc1	none (no result: SW480 rerep, MCF10A rerep)
CCn1c(=O)c([N+](=O)[O-])c(Cl)c2ccccc21	KB-3-1 cytotox inconclusive, SW480 rerep 8.2µM
CCOC(=O)c1sc2nccc(N(C)C)c2c1N=CNOC	KB-3-1 cytotox inconclusive, KB-V1 MDR tox inconclusive
CCOc1ccccc1Nc1nnc(-c2cc3cc(OC)ccc3oc2=O)s1	KB-V1 MDR tox inconclusive (no result: SW480 rerep, MCF10A rerep)
N=c1c(S(=O)(=O)c2ccccc2)cc2c(=O)n3ccccc3nc2n1Cc1ccco1	none
CCN(C(=O)CSc1nc(-c2ccc(C(C)C)cc2)no1)c1ccccc1	none (no result: SW480 rerep, MCF10A rerep)
COc1cc(C(=O)N2CCN(c3ccccc3)CC2)c2ccccc2n1	KB-3-1 cytotox 0.58µM, KB-V1 MDR tox inconclusive, SW480 rerep 10µM, MCF10A rerep inconclusive
C=CCNC(=S)NNC(=O)c1ccc(OCC(C)C)cc1	SW480 rerep 18.4µM
COc1ccccc1N1CCN(C(=O)c2sc3ncnc(N4CCN(c5ccccn5)CC4)c3c2C)CC1	KB-3-1 cytotox inconclusive, KB-V1 MDR tox 23.1µM, MCF10A rerep 18.4µM
CCOC(=O)c1c(NC(=O)CSc2nncs2)sc(C)c1C	none
Cc1cccc(N2CCN(C(=O)c3cc4c(=O)n(C)c5ccccc5c4n3C)CC2)c1C	none
CCn1c(=O)cc(SCC(=O)NCc2ccco2)c2ccccc21	KB-3-1 cytotox 25.9µM, KB-V1 MDR tox inconclusive, SW480 rerep 20.6µM, MCF10A rerep 3.66µM
O=C(NCc1cccc(C(F)(F)F)c1)c1cc(Cl)ccc1Cl	SW480 rerep 10.3µM
CCOc1ccc(NC(=NCc2ccc3c(c2)OCO3)SC2CC(=O)N(c3ccc(OCC)cc3)C2=O)cc1 (stereo not drawn)	KB-V1 MDR tox inconclusive, MCF10A rerep 20.6µM
COc1ccc(N2CCN(C(=O)CCc3ccc(S(=O)(=O)NC(C)(C)C)cc3)CC2)cc1	KB-3-1 cytotox inconclusive, KB-V1 MDR tox 14.6µM, SW480 rerep inconclusive
Nc1c2c(=O)oc(-c3ccccc3)cc2nn1-c1ccccc1	KB-3-1 cytotox 23.1µM, KB-V1 MDR tox 11.6µM, SW480 rerep 16.4µM, MCF10A rerep inconclusive
COCCN1C(=O)CCC1(C)c1nnnn1-c1ccc2c(c1)OCCO2 (stereo not drawn)	none (no result: SW480 rerep, MCF10A rerep)
CC1CN(CCOCCSc2ccc(Cl)cc2)CC(C)O1 (stereo not drawn)	KB-V1 MDR tox inconclusive
Cc1ccc(C(=O)NCc2ccc(N3CCN(C(=O)OC(C)(C)C)CC3)cc2)cc1	KB-V1 MDR tox 3.66µM
Cc1ccc(/C=N/c2sc(Cc3ccccc3)c(C)c2C(N)=O)o1	KB-3-1 cytotox inconclusive, KB-V1 MDR tox inconclusive, MCF10A rerep inconclusive
Cc1ccc(N(CC(O)Cn2c3ccccc3c3ccccc32)S(C)(=O)=O)cc1 (stereo not drawn)	KB-3-1 cytotox inconclusive
COC(=O)c1c(C)cccc1C1CN=NC12Cc1ccccc1C2=O (stereo not drawn)	KB-V1 MDR tox 21µM
CCn1nc(C)c(CCN(C)C(=O)Nc2cc(Cl)ccc2C)c1C	none (no result: SW480 rerep, MCF10A rerep)
O=C1CC(N2CCN(c3nc4ccccc4s3)CC2)C(=O)N1c1cccc(F)c1 (stereo not drawn)	KB-3-1 cytotox 18µM
Cc1ccc(S(=O)(=O)N2Cc3ccccc3CC2C(=O)N(C)C)cc1 (stereo not drawn)	none (no result: SW480 rerep, MCF10A rerep)
Fc1ccc(-c2csc(=Nc3cccc(C(F)(F)F)c3)n2Cc2ccc3c(c2)OCO3)cc1	none (no result: SW480 rerep, MCF10A rerep)
Cn1c(SCc2ccccc2F)nc2cccnc21	KB-V1 MDR tox 18µM
Cc1ccccc1/C=C1\Sc2ccc(C(=O)N3CCN(c4ccccn4)CC3)cc2N(C)C1=O	KB-V1 MDR tox inconclusive, MCF10A rerep 23µM
O=C(NCCOC(=O)c1ccc(C(=O)OCCNC(=O)c2cccnc2)s1)c1cccnc1	none
Cc1nc2ccccc2c(=O)n1/N=C/c1c(O)ccc2oc3c(c12)CCCC3	KB-3-1 cytotox inconclusive, KB-V1 MDR tox 18.4µM
COC(=O)c1cnc(Nc2nc(C(N)c3ccccc3Cl)cs2)nc1C(F)(F)F (stereo not drawn)	none (no result: SW480 rerep, MCF10A rerep)
CCC(Oc1ccccc1)C(=O)Nc1cc(-c2ccccc2F)nn1-c1ccccc1 (stereo not drawn)	none (no result: SW480 rerep, MCF10A rerep)
O=C1[C@@H](Oc2ccccc2)[C@@H](c2cnc3ccccc3c2)N1c1ccccc1	SW480 rerep inconclusive, MCF10A rerep inconclusive
N#C/C(=C\c1ccccn1)c1ccccn1	KB-3-1 cytotox inconclusive, SW480 rerep 15µM, MCF10A rerep 21µM
Cc1cccc2nc(CNC(=O)CN3Cc4cc(Cl)ccc4OC(C)C3)cn12 (stereo not drawn)	none (no result: KB-3-1 cytotox, KB-V1 MDR tox, SW480 rerep, MCF10A rerep)
CS(=O)(=O)NCCSc1nnnn1-c1ccccc1	none
Cc1ccc(CN2CC(C(=O)N3CCN(S(=O)(=O)c4cc(C)ccc4C)CC3)CC2=O)cc1 (stereo not drawn)	none
CC1CCCC=CC2CC(OC(=O)CN(C)C)CC2C(O)C=CC(=O)O1 (stereo not drawn)	KB-3-1 cytotox 0.0082µM, KB-V1 MDR tox inconclusive, SW480 rerep inconclusive, MCF10A rerep inconclusive

From PubChem
